# Screening data as filed in PubChem.
# An excerpt weighted towards active compounds, which were near 21% of everything screened.
# IL-1B inflam inh = inflammasome signaling inhibition, IL-1 beta readout; activity change, % at 57.5 µM; THP-1 LPS/ATP IL-1B secretion, AlphaLISA, 16 h; stronger effect = lower value; AID 743279; 4.7% of 360,000 active; in the data active = activity change below about -50%; inconclusive = mostly about -30% to -49%
#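 THP-1 cells pretreated 1 hr with compounds (up to 57.5 uM final), then stimulated with LPS (250 ng/mL final) plus ATP (1.25 mM final); secreted IL-1B measured by AlphaLISA after 16 hr, decreased signal indicating inhibition.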
# TDP1 cell noCPT = qHTS for Inhibitors of human tyrosyl-DNA phosphodiesterase 1 (TDP1): qHTS in cells in absence of CPT | 15% of 420,000 active | DT40 Tdp1-/- hTDP1 cells, no CPT, ATP luminescence, 48 h | Potency, µM (top dose mostly 46.2 µM), without a hit: at the highest dose activity change, negative = growth inhibition, most hits filed as inhibitors; note: potency is the fitted concentration of half-maximal effect; nearly all actives have a fitted effect of over 55% in size
#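 Seeded 400 DT40-hTDP1 cells/well (vehicle DMSO, no 20 nM CPT); pinned compounds; ≥48 hr at 37 °C; CellTiter-Glo luminescence as viability measure.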
# RORgamma inh = blocks mouse ROR gamma transcriptional activity. P51450. Drosophila S2 Gal4-RORgamma UAS-luciferase reporter, 20 h. Potency, µM (doses to about 53.6 µM), for inactives: at the highest dose activity change, negative = inhibition, usual class: inhibitors. 5.4% of 310,000 active. AID 2551; note: potency is the fitted concentration of half-maximal effect; nearly all actives have a fitted effect of over 60% in size
# Target sequence (P51450 whole entry, looked up, the tested form may be a part): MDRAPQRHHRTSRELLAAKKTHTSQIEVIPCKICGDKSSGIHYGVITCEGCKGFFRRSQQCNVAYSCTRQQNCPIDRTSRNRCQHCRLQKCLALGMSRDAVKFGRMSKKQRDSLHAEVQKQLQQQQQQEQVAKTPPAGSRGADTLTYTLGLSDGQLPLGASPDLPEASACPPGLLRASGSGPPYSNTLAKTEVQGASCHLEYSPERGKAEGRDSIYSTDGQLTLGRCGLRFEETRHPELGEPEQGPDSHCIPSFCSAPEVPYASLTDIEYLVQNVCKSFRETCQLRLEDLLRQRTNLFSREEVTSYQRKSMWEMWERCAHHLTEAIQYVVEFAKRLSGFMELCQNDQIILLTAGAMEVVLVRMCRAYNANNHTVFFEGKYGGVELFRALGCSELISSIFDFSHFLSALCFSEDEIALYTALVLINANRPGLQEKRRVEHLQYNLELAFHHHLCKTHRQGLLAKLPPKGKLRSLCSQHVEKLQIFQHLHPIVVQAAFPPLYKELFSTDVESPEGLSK
#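 Drosophila S2 cells stably expressing Gal4-DBD/mouse RORγ fusion under metallothionein promoter plus UAS-luciferase; compound 1 h, then 700 uM CuSO4 induction for 20 h at ambient temperature; inhibition read as reduced luminescence.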
# ELG1 repair inh = ELG1-dependent DNA repair inhibition. 2.3% of 330,000 active. Potency, µM (top dose mostly 46.1 µM), inactives show at the top dose activity change, negative = inhibition, most hits filed as inhibitors. HEK293T ELG1-luciferase reporter, luminescence, 16 h; DNA damage induced by 5-fluorouridine; note: potency is the fitted concentration of half-maximal effect; nearly all actives have a fitted effect of over 55% in size
#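 Quantitative HTS, concentration-response format. 2,000 cells/well co-treated with 5-fluorouridine and compound, 16 hr in 5% CO2 at 37 °C; ONE-Glo luminescence read after 30 min.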
# Gal4-VP16 FLuc = counter-screen for ROR gamma inhibitors: Gal4-VP16 reporter. Drosophila S2 Gal4-VP16 UAS-luciferase, luminescence, 20 h. Potency, µM (highest dose often 53.6 µM), without a hit: top-dose activity, negative = inhibition, usual class: inhibitors. 3.5% of 310,000 active;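 note: Gal4-VP16 expression switched on by copper sulfate through the metallothionein promoter; potency is the fitted concentration of half-maximal effect; nearly all actives have a fitted effect of over 50% in size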
# TDP1 cell CPT = growth inhibition of DT40 Tdp1-/-;hTDP1 cells with camptothecin (screen for TDP1 inhibitors) | chicken DT40 Tdp1-/-;hTDP1 cells + 20 nM CPT, ATP luminescence, 48 h | Potency, µM (top dose mostly 46.2 µM), for inactives: at the top dose activity change, negative = growth inhibition, hits mostly inhibitors | 12% of 420,000 active | AID 686979; note: potency is the fitted concentration of half-maximal effect; nearly all actives have a fitted effect of over 55% in size
#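 Chicken DT40 Tdp1-/- cells stably complemented with human TDP1 were seeded at 400 cells/well in medium containing 20 nM camptothecin, exposed to pin-transferred compounds, and grown at 37 °C for at least 48 hr. Viability was read as ATP luminescence.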
# An asterisk follows results filed as active; u = inconclusive; x = no result given; [ ] = remark or other dose. Unless noted, calls come from the whole dose curve; as a rule, active = well fitted curve in the direction sought with a large enough effect; inconclusive = small, poorly fitted or top-dose-only effect, or another doubt; inactive = no such curve, though single readings can be large; an effect the other way counts as inactive or inconclusive. % is set by controls: 0 for no effect and ±100 for the full control effect.
SMILES,IL-1B inflam inh,TDP1 cell noCPT,RORgamma inh,ELG1 repair inh,Gal4-VP16 FLuc,TDP1 cell CPT
CC(=O)c1ccc(S(=O)(=O)N(CC(=O)NC2CC2)Cc2ccc(F)cc2)cc1,-11,-3%,x,18%,x,-5%
CO[C@H]1COC(=O)C/C=C\[C@H](C)[C@@H](OC)COC(=O)[C@H](C)COC(=O)C/C=C\[C@@H]1C,x,x,5%[10 µM],x,-2%[10 µM],x
CCOc1ccc(Br)cc1S(=O)(=O)Nc1ccc(N2CCOCC2)cc1,14,u,2%,-5%,3%,u
O=C(COC(=O)c1ccccc1C(=O)c1ccccc1)NCc1ccc(F)cc1,-77*,u,-27%,15%,1%,u
CCN(CC)c1ccc(NC(=O)CN2C(=O)c3cccnc3Oc3ccccc32)c(C)c1,x,16µM*,x,x,x,16µM*
CCc1nnc2c3ccccc3nc(Nc3cc(C)cc(C)c3)n12,x,3.7µM*,x,x,x,6.5µM*
Oc1ccc(C=NNc2nc3ccccc3s2)c(O)c1,-1,4.1µM*,x,x,x,3.7µM*
Cc1ccc(S(=O)(=O)NC(C(=O)O)c2ccccc2)cc1 (stereo unspecified),34,5%,-10%,8%,0%,4%
COc1cccc(Nc2ccc(Nc3cccc(OC)c3)nn2)c1,-99*,u,11µM*,-19%,-26%,u
Cc1nn(C(C)C(=O)Nc2ccccc2C(F)(F)F)c(=O)c2c1sc1ccccc12 (stereo unspecified),x,-10%,x,x,x,-6%
CC1CCN(c2ccc(-c3cccc(NC(=O)c4ccco4)c3)nn2)CC1,-78*,u,x,u,x,u
Cc1c(Cc2ccccc2)c(=O)[nH]c(=O)n1C,10,-3%,x,x,x,-6%
Cc1ccccc1OCCNC(=O)/C=C/c1ccc([N+](=O)[O-])cc1,-70*,u,u,-18%,-7%,1%
O=C(O)c1cccc(Nc2ncnc3c2cnn3-c2ccccc2)c1,-1,1%,u,u,2%,-1%
COc1ccc(-c2cc3cc(OC)c(OC)cc3c(C)n2)cc1,-2,u,-26%,7%,3%,u
O=C(Nc1ccc(Br)cc1Cl)c1ccc2c(=O)n3c(nc2c1)CCC3,-8,18µM*,x,u,x,21µM*
NNC(=O)c1ccc(N2CCc3ccccc32)c([N+](=O)[O-])c1,-12,u,u,-1%,-1%,-21%
CCc1ccc(-c2n[nH]nc2C2=CC(=O)C[C@H](c3ccc(F)cc3)C2)cc1,-29,2.9µM*,x,x,x,u
Cc1ccc(CNC(=O)CN(C)S(=O)(=O)c2ccc3c(c2)c(=O)n(C)c(=O)n3C)cc1,x,-6%,x,x,x,-8%
COc1cc(C(C[N+](=O)[O-])c2c(C)[nH]c3ccccc23)ccc1O (stereo unspecified),-27,-18%,1%,3%,25%,-1%
COc1ccc2c(c1)CCC2=O,x,3%,x,x,x,12%
O=C(Cn1c2[n+](c3ccc(C(F)(F)F)cc31)CCCCC2)Nc1ccccc1,-13,-29%,8%[10 µM],u,-7%,u
Cc1cc(C)c(C(=O)Cn2cnc3cc([N+](=O)[O-])ccc3c2=O)cc1C,2,18µM*,2%,-17%,u,u
CCC(C)c1ccc(N(CC(=O)NC(C)(C)C)C(=O)CNC(=O)c2cccs2)cc1 (stereo unspecified),-5,18µM*,-5%,-10%,-34%,u
CCCN1CCC(=O)N(CCSc2ccc(OC)cc2)CC1,32,5.8µM*,-8%,u,-7%,5.8µM*
CCCCCCNC(=O)c1cn(CC)c2cc(N3CCN(C)CC3)c(F)cc2c1=O,-55*,26µM*,11µM*,2%,13µM*,21µM*
